# Inconclusive results are not listed. Entries that show only a call come without a potency. Activity calls are given as the source filed them. Unless noted, the call rests on the fitted dose curve; in most records, active means well fitted curve in the direction sought with a large enough effect in the repeat runs; inconclusive means weak or mixed curves; inactive means no such curve, though single readings can be large; an effect the other way counts as inactive or inconclusive.
# Legend:
# [1] = qHTS assay to identify small molecule that activate the aryl hydrocarbon receptor (AhR) signaling pathway - cell viability counter screen (AID 743086);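 further: HepG2 liver cells carrying the AhR DRE luciferase reporter; series mostly up to about 70 µM; nearly all actives have a fitted effect of over 45% in size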
# In short: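 HepG2-AhR-luc (HG2L7.5c1) cells, 4000/well, treated 24 h at 37 C with compound; viability measured as CellTiter-Fluor fluorescence after 30 min in the same wells as the luciferase read.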
# [2] = biological target: Peroxisome proliferator-activated receptor gamma (Homo sapiens) (UniProt P37231); assay: qHTS assay to identify small molecule antagonists of the peroxisome proliferator-activated receptor gamma (PPARg) signaling pathway (AID 743191; calls by dose curve; further: nearly all actives have a fitted effect of over 30% in size; further: potency means the concentration at half of the fitted maximal effect)
# Sequence of Peroxisome proliferator-activated receptor gamma (Homo sapiens) (P37231 whole entry, looked up): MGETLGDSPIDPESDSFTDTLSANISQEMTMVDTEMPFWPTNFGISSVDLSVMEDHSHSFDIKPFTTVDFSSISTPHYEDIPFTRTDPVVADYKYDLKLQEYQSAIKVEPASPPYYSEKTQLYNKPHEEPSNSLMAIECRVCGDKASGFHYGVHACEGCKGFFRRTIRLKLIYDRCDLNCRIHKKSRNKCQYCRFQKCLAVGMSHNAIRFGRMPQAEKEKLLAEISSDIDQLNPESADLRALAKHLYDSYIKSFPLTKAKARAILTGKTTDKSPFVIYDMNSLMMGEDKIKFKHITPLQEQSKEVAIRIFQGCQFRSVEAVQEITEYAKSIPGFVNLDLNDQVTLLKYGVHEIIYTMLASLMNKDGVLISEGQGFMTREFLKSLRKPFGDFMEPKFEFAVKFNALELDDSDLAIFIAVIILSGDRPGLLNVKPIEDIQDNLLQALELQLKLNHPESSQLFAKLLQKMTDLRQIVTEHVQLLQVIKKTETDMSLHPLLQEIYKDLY
# In short: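 GeneBLAzer PPARg UAS-bla HEK293H cells, 5 h post-plating, exposed to compounds 17 h at 37C. LiveBLAzer B/G FRET substrate added for 1 h at room temperature; beta-lactamase reporter read by fluorescence intensity.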
# [3] = qHTS assay to identify small molecule antagonists of the peroxisome proliferator-activated receptor gamma (PPARg) signaling pathway - cell viability counter screen (AID 743194); further: nearly all actives have a fitted effect of over 55% in size
# In short: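 Cytotoxicity counter screen in PPARg-bla HEK293H cells, same wells as reporter assay. Compounds plus 50 nM rosiglitazone (final) for 17 h at 37 C, then viability read by CellTiter-Glo luminescence.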
# [4] = qHTS assay for small molecule agonists of the antioxidant response element (ARE) signaling pathway (AID 743202; active means well fitted activation curve with a large enough effect in the signal ratio in the repeat runs, not every such curve was filed as active; the % refers to the signal ratio)
# In short: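 Agonist mode reporter screen: HepG2 cells with ARE-controlled beta-lactamase are incubated with test compounds for 16 h at 37 C, and beta-lactamase activity is measured as fluorescence of cleaved B/G FRET substrate.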
# [5] = qHTS assay for small molecule agonists of the antioxidant response element (ARE) signaling pathway - cell viability counter screen (AID 743203; calls by dose curve; further: nearly all actives have a fitted effect of over 55% in size)
# In short: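 Compounds in DMSO were pinned onto ARE-bla HepG2 cells plated 5 hrs earlier at 2,000 cells/well. Sixteen hours later at 37C/5% CO2, CellTiter-Glo was added and luminescence measured after 30 min at room temperature.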
# [6] = qHTS assay for small molecule activators of the heat shock response signaling pathway - cell viability counter screen (AID 743209); further: nearly all actives have a fitted effect of over 50% in size
# In short: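 Counter screen for cytotoxicity in HeLa HSE-bla reporter cells. Treatment was 5 h at 37 C; viability was detected by luminescent ATP assay (CellTiter-Glo) in the same wells as the beta-lactamase read.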
# [7] = qHTS assay for small molecule activators of the heat shock response signaling pathway (AID 743210; active means well fitted activation curve with a large enough effect in the signal ratio in the repeat runs, with a control signal flat, not every such curve was filed as active; the % refers to the signal ratio;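 further: HeLa cells with beta-lactamase reporter driven by heat shock elements; series mostly up to about 63 µM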)
# In short: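 Quantitative high-throughput format using an engineered HeLa line in which heat shock response elements drive beta-lactamase; after 5 h with compound, cells received a B/G FRET substrate and fluorescence was read.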
# [8] = qHTS assay to identify small molecule agonists of the peroxisome proliferator-activated receptor delta (PPARd) signaling pathway - cell viability counter screen (AID 743211); further: nearly all actives have a fitted effect of over 55% in size
# In short: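 HEK293H PPARd-bla, 3000 cells/well; 5 h preincubation 37C/5% CO2; cpd in DMSO, 17 h 37C; B/G FRET substrate 2 h RT; CellTiter-Glo 30 min RT, luminescence.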
# [9] = biological target: Peroxisome proliferator-activated receptor delta (Homo sapiens) (UniProt Q03181); assay: qHTS assay to identify small molecule agonists of the peroxisome proliferator-activated receptor delta (PPARd) signaling pathway (AID 743212; calls by dose curve)
# Sequence of Peroxisome proliferator-activated receptor delta (Homo sapiens) (Q03181 whole entry, looked up): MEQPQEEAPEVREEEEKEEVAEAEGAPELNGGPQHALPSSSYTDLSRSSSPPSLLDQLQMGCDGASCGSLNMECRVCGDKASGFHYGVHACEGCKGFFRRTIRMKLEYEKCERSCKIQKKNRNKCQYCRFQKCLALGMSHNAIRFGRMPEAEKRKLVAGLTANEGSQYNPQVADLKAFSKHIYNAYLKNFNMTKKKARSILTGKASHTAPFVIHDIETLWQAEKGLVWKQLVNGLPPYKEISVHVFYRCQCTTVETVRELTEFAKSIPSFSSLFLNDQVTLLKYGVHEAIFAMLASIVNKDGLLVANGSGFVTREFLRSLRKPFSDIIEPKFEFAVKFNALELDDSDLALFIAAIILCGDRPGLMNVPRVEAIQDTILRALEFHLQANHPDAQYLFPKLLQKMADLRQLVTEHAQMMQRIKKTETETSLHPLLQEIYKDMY
# In short: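 Quantitative high-throughput agonist screen in a HEK293H beta-lactamase reporter line under UAS control. Compounds in DMSO, at 37 C. Fluorescence read after 2 h with FRET substrate at room temperature.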
# [10] = biological target: Bile acid receptor (Homo sapiens) (UniProt Q96RI1); assay: qHTS assay to identify small molecule antagonists of the farnesoid-X-receptor (FXR) signaling pathway (AID 743217; active means well fitted inhibition curve with a large enough effect in the signal ratio in the repeat runs, not every such curve was filed as active; the % refers to the signal ratio)
# Sequence of Bile acid receptor (Homo sapiens) (Q96RI1 whole entry, looked up): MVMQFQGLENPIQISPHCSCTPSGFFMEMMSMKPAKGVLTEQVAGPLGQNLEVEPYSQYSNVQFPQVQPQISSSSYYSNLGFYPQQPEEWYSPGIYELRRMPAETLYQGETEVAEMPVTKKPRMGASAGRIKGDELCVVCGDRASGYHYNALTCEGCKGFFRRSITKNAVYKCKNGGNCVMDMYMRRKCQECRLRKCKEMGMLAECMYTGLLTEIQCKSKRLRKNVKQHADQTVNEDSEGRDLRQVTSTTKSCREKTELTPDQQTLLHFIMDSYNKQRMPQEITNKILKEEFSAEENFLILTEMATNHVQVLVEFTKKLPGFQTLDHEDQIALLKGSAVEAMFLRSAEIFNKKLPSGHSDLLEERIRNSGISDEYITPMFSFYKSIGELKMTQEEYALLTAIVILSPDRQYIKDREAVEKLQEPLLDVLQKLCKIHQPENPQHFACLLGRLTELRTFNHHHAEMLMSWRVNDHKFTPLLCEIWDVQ
# In short: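 In this cell-based antagonist screen, inhibition of CDCA-driven (50 uM final) UAS-beta-lactamase expression in HEK 293T cells was measured by FRET fluorescence following 16 h compound exposure at 37 °C.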
# [11] = biological target: Bile acid receptor (Homo sapiens) (UniProt Q96RI1); assay: qHTS assay to identify small molecule agonists of the farnesoid-X-receptor (FXR) signaling pathway (AID 743220; active means well fitted activation curve with a large enough effect in the signal ratio in the repeat runs, not every such curve was filed as active; the % refers to the signal ratio)
# In short: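 Beta-lactamase reporter under UAS control in GeneBLAzer FXR HEK 293T cells (5000/well) measured with LiveBLAzer FRET substrate after 2 h at room temperature. Compound exposure lasted 16 h at 37C.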
# [12] = qHTS assay to identify small molecule antagonists of the farnesoid-X-receptor (FXR) signaling pathway - cell viability counter screen (AID 743221; active means well fitted cell-killing curve with a large enough effect in the repeat runs, not every such curve was filed as active; further: nearly all actives have a fitted effect of over 50% in size)
# In short: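 Luminescence from CellTiter-Glo measures cytotoxicity in GeneBLAzer FXR-UAS-bla HEK 293T cells. Cells were exposed to compounds with 50 uM chenodeoxycholic acid (final) for 16 h at 37 C, in wells also used for the reporter readout.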
# [13] = biological target: Aryl hydrocarbon receptor (Homo sapiens) (UniProt P35869); assay: qHTS assay to identify small molecule that activate the aryl hydrocarbon receptor (AhR) signaling pathway (AID 743085);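 further: HG2L7.5c1 human HepG2 liver cells with stably integrated DRE-driven firefly reporter; series mostly up to about 70 µM; nearly all actives have a fitted effect of over 15% in size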
# Sequence of Aryl hydrocarbon receptor (Homo sapiens) (P35869 whole entry, looked up): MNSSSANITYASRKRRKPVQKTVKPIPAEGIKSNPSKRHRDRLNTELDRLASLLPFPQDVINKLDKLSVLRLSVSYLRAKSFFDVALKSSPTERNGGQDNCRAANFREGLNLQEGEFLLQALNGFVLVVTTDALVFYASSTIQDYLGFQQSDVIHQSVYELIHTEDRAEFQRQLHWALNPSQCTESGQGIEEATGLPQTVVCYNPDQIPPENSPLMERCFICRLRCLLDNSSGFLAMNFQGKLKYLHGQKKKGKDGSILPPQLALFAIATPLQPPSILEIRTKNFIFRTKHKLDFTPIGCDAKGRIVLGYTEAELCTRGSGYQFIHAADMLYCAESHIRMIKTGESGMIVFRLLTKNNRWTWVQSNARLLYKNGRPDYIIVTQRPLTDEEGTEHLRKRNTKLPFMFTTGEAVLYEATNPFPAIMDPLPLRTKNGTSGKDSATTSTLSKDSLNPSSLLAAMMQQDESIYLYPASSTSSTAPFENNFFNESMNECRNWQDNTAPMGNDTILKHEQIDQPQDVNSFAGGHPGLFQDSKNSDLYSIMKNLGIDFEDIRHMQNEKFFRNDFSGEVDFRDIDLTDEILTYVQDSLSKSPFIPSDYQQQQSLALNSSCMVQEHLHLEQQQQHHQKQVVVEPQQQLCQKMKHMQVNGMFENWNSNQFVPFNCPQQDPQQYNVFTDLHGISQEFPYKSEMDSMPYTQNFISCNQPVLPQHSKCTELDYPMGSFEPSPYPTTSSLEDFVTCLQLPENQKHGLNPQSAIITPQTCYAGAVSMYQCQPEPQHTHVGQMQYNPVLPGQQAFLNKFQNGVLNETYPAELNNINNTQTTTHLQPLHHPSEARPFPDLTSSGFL
# In short: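 Cell line HG2L7.5c1 (human hepatoma, 20× DRE-luc). Plated, 5 h 37C, compound/DMSO added, 24 h 37C. CellTiter-Fluor 30 min 37C → fluorescence; then ONE-Glo 30 min RT → luminescence.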
# [14] = biological target: Peroxisome proliferator-activated receptor gamma (Homo sapiens) (UniProt P37231); assay: qHTS assay to identify small molecule agonists of the peroxisome proliferator-activated receptor gamma (PPARg) signaling pathway (AID 743094; active means well fitted activation curve with a large enough effect in the signal ratio in the repeat runs, not every such curve was filed as active; the % refers to the signal ratio)
# In short: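 Following 5 h plating at 37C, PPARg-bla HEK293H cells receive compound or DMSO for 17 h; fluorescence intensity is recorded after LiveBLAzer B/G loading for 1 h at room temperature.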
# [15] = qHTS assay to identify small molecule antagonists of the peroxisome proliferator-activated receptor delta (PPARd) signaling pathway - cell viability counter screen (AID 743213); further: nearly all actives have a fitted effect of over 50% in size
# In short: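 Same-well viability: cells pre-incubated 5 h, dosed with compound plus 300 nM L165041, kept 17 h at 37 C, FRET substrate 2 h RT, then CellTiter-Glo 30 min RT and luminescence.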
# [16] = biological target: Peroxisome proliferator-activated receptor delta (Homo sapiens) (UniProt Q03181); assay: qHTS assay to identify small molecule antagonists of the peroxisome proliferator-activated receptor delta (PPARd) signaling pathway (AID 743215; active means well fitted inhibition curve with a large enough effect in the signal ratio in the repeat runs, not every such curve was filed as active; the % refers to the signal ratio;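 further: cells stimulated with agonist L165041 at 300 nM final during compound exposure; series mostly up to about 62 µM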)
# In short: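 With L165041 present at 300 nM final, compounds were incubated 17 h at 37 C on PPARd UAS-bla HEK293H cells. A FRET-based beta-lactamase substrate was then applied for 2 h at room temperature and fluorescence intensity recorded.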
# [17] = qHTS assay to identify small molecule agonists of the farnesoid-X-receptor (FXR) signaling pathway - cell viability counter screen (AID 743218); further: nearly all actives have a fitted effect of over 45% in size
# In short: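 After 16 h at 37 C with test compounds, FXR-bla HEK 293T cells were given LiveBLAzer B/G substrate for 2 h at RT and then CellTiter-Glo; luminescence was taken after 30 min.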
# [18] = biological target: Vitamin D3 receptor (Homo sapiens) (UniProt P11473); assay: qHTS assay to identify small molecule agonists of the vitamin D receptor (VDR) signaling pathway (AID 743222; calls by dose curve)
# Sequence of Vitamin D3 receptor (Homo sapiens) (P11473 whole entry, looked up): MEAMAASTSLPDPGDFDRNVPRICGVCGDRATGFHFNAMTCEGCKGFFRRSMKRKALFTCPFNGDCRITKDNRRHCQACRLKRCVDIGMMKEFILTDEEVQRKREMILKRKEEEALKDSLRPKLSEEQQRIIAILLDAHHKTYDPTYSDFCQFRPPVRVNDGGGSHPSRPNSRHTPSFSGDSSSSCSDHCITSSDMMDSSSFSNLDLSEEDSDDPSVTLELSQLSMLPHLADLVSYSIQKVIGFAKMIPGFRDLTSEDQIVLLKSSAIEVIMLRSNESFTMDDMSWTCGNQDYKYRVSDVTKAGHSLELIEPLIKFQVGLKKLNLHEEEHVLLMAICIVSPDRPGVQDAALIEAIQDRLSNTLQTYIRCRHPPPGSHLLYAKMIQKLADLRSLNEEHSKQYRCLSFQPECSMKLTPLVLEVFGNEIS
# In short: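 VDR-bla cells were seeded, left 4 h, treated with compounds in DMSO for 16 h, incubated 2 h at RT with B/G FRET substrate, and read for fluorescence.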
# [19] = biological target: Vitamin D3 receptor (Homo sapiens) (UniProt P11473); assay: qHTS assay to identify small molecule antagonists of the vitamin D receptor (VDR) signaling pathway (AID 743223; active means well fitted inhibition curve with a large enough effect in the signal ratio in the repeat runs, not every such curve was filed as active; the % refers to the signal ratio)
# In short: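 Antagonist mode uses 1alpha,25-dihydroxyvitamin D3 at 3 nM final as stimulus. VDR-bla cells receive compounds in DMSO, incubate 16 h at 37C, then a beta-lactamase FRET substrate for 2 h at room temperature before fluorescence measurement.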
# [20] = qHTS assay to identify aromatase inhibitors - cell viability counter screen (AID 743084);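 further: cells stimulated with testosterone during compound exposure; nearly all actives have a fitted effect of over 55% in size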
SMILES,Potency [1],Potency [2],Potency [3],Potency [4],Potency [5],outcome [6],outcome [7],Potency [8],Potency [9],outcome [10],outcome [11],Potency [12],Potency [13],Potency [14],Potency [15],outcome [16],Potency [17],outcome [18],outcome [19],Potency [20]
O=C(O)c1ccc2c(c1)nc(C(=O)NC1CCN(C3CC3)CC1)n2Cc1cc(-c2ccc(Cl)s2)on1,inactive,3.13 µM (active),inactive,inactive,inactive,inactive,inactive,inactive,inactive,inactive,inactive,inactive,–,–,–,–,–,–,–,–
CC(C)C/C=C(\C=O)c1ccccc1,inactive,inactive,inactive,inactive,inactive,inactive,inactive,inactive,inactive,–,inactive,–,inactive,inactive,inactive,inactive,inactive,inactive,inactive,–
CC(C)(C)NCC(O)COc1ccc(NC(=O)NC2CCCCC2)cc1 (configuration not stated),–,inactive,inactive,inactive,inactive,inactive,inactive,inactive,inactive,inactive,inactive,inactive,–,inactive,inactive,inactive,inactive,inactive,inactive,inactive
